The whole screen tested about 5,500 compounds, of which about 2,000 (36%) were called active. Not shown: some 18% with an inconclusive outcome. No stated cut-off is given here; in the data, active means normalized growth mostly below about 0.91 (no sharp cut-off); inconclusive means no clear call, values can overlap the other calls; inactive means mostly above about 0.92. The list shows a part of the results.
Assay: chemical genetic growth profiling, strain panel (AID 1159580);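 further: tested at 20 µM; growth read once vehicle control cultures reached saturation at 30 °C; 1 = growth at the plate median or of vehicle wells; lower values mean less growth of the strain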
Conditions: growth OD

Measured: normalized growth

CC(=O)Oc1cc(OC(C)=O)c2c(c1)O[C@H](c1ccc(OC(C)=O)c(OC(C)=O)c1)[C@@H](OC(C)=O)C2
inactive: S. cerevisiae deletion strains, locus YJR066W, strain TOR1, active compounds read low 0.934 | S. cerevisiae deletion strains, locus YJR075W, strain HOC1, active compounds read low 1.01 | S. cerevisiae deletion strains, locus YKL009W, strain mrt4, active compounds read low 1.04 | S. cerevisiae deletion strains, locus YKL068W, active compounds read low 0.987 | S. cerevisiae deletion strains, locus YKL085W, strain MDH1 (second series), active compounds read low 0.983 | S. cerevisiae deletion strains, locus YKL085W, strain MDH1, active compounds read low 0.983 | S. cerevisiae deletion strains, locus YKL160W, strain elf1, active compounds read low 1 | S. cerevisiae deletion strains, locus YKL190W, strain CNB1, active compounds read low 0.997 | S. cerevisiae deletion strains, locus YKR001C, strain vps1, active compounds read low 0.97 | S. cerevisiae deletion strains, locus YKR026C, strain gcn3, active compounds read low 0.972 | S. cerevisiae deletion strains, locus YKR091W, strain srl3, active compounds read low 1 | S. cerevisiae deletion strains, locus YLL001W, strain dnm1, active compounds read low 0.992 | S. cerevisiae deletion strains, locus YLL026W, active compounds read low 0.995 | S. cerevisiae deletion strains, locus YLL041C, strain sdh2, active compounds read low 0.997 | S. cerevisiae deletion strains, locus YLR027C, strain aat2, active compounds read low 1.02 | S. cerevisiae deletion strains, locus YLR039C, strain RIC1, active compounds read low 1.04 | S. cerevisiae deletion strains, locus YLR058C, strain SHM2, active compounds read low 1 | S. cerevisiae deletion strains, locus YLR102C, strain apc9, active compounds read low 0.986 | S. cerevisiae deletion strains, locus YLR113W, strain HOG1, active compounds read low 0.966 | S. cerevisiae deletion strains, locus YLR221C, strain rsa3, active compounds read low 1.01 | S. cerevisiae deletion strains, locus YLR258W, strain gsy2, active compounds read low 1 | S. cerevisiae deletion strains, locus YLR262C, strain YPT6 (second series), active compounds read low 0.998 | S. cerevisiae deletion strains, locus YLR262C, strain YPT6, active compounds read low 1.09 | S. cerevisiae deletion strains, locus YLR268W, strain sec22, active compounds read low 0.958 | S. cerevisiae deletion strains, locus YLR320W, strain mms22, active compounds read low 0.977 | S. cerevisiae deletion strains, locus YLR330W, strain CHS5, active compounds read low 0.995 | S. cerevisiae deletion strains, locus YLR342W, strain FKS1 (second series), active compounds read low 0.979 | S. cerevisiae deletion strains, locus YLR342W, strain FKS1, active compounds read low 0.994 | S. cerevisiae deletion strains, locus YLR357W, strain rsc2, active compounds read low 0.992 | S. cerevisiae deletion strains, locus YLR370C, strain arc18, active compounds read low 1.01 | S. cerevisiae deletion strains, locus YLR371W, strain rom2, active compounds read low 0.959 | S. cerevisiae deletion strains, locus YLR384C, strain iki3, active compounds read low 1 | S. cerevisiae deletion strains, locus YLR418C, strain cdc73, active compounds read low 1.03 | S. cerevisiae deletion strains, locus YML016C, strain PPZ1, active compounds read low 0.978 | S. cerevisiae deletion strains, locus YML032C, strain rad52, active compounds read low 1.01 | S. cerevisiae deletion strains, locus YML120C, strain ndi1, active compounds read low 1.01 | S. cerevisiae deletion strains, locus YML124C, strain tub3, active compounds read low 0.981 | S. cerevisiae deletion strains, locus YMR058W, strain fet3, active compounds read low 1 | S. cerevisiae deletion strains, locus YMR078C, strain ctf18, active compounds read low 0.964 | S. cerevisiae deletion strains, locus YMR125W, strain sto1, active compounds read low 0.996 | S. cerevisiae deletion strains, locus YMR129W, active compounds read low 1 | S. cerevisiae deletion strains, locus YMR205C, strain PFK2, active compounds read low 0.972 | S. cerevisiae deletion strains, locus YMR223W, strain ubp8, active compounds read low 1 | S. cerevisiae deletion strains, locus YMR231W, strain pep5, active compounds read low 1 | S. cerevisiae deletion strains, locus YMR307W, strain GAS1, active compounds read low 1.1 | S. cerevisiae deletion strains, locus YNL067W, strain RPL9B, active compounds read low 1 | S. cerevisiae deletion strains, locus YNL071W, strain lat1, active compounds read low 1.01 | S. cerevisiae deletion strains, locus YNL153C, strain GIM3, active compounds read low 1 | S. cerevisiae deletion strains, locus YNL183C, strain NPR1, active compounds read low 0.904 | S. cerevisiae deletion strains, locus YNL209W, strain ssb2, active compounds read low 1 | S. cerevisiae deletion strains, locus YNL233W, strain BNI4, active compounds read low 0.983 | S. cerevisiae deletion strains, locus YNL248C, strain rpa49, active compounds read low 1.01 | S. cerevisiae deletion strains, locus YNL250W, strain rad50, active compounds read low 0.977 | S. cerevisiae deletion strains, locus YNL271C, strain bni1, active compounds read low 0.975 | S. cerevisiae deletion strains, locus YNL298W, strain CLA4, active compounds read low 0.979 | S. cerevisiae deletion strains, locus YNL307C, strain MCK1, active compounds read low 0.98 | S. cerevisiae deletion strains, locus YNL322C, strain KRE1 (second series), active compounds read low 0.997 | S. cerevisiae deletion strains, locus YNL322C, strain KRE1, active compounds read low 0.998 | S. cerevisiae deletion strains, locus YNR049C, strain mso1, active compounds read low 0.995 | S. cerevisiae deletion strains, locus YNR052C, strain pop2, active compounds read low 0.981 | S. cerevisiae deletion strains, locus YOL012C, strain htz1 0.674 | S. cerevisiae deletion strains, locus YOL147C, strain pex11, active compounds read low 1 | S. cerevisiae deletion strains, locus YOR001W, strain rrp6, active compounds read low 0.997 | S. cerevisiae deletion strains, locus YOR061W, strain CKA2, active compounds read low 0.977 | S. cerevisiae deletion strains, locus YOR069W, strain VPS5, active compounds read low 0.989 | S. cerevisiae deletion strains, locus YOR070C, strain gyp1, active compounds read low 1 | S. cerevisiae deletion strains, locus YOR080W, strain dia2, active compounds read low 0.998 | S. cerevisiae deletion strains, locus YOR083W, strain WHI5, active compounds read low 1.01 | S. cerevisiae deletion strains, locus YOR106W, strain vam3, active compounds read low 1 | S. cerevisiae deletion strains, locus YOR136W, strain idh2, active compounds read low 0.965 | S. cerevisiae deletion strains, locus YOR144C, strain elg1, active compounds read low 0.982 | S. cerevisiae deletion strains, locus YOR184W, strain ser1, active compounds read low 0.986 | S. cerevisiae deletion strains, locus YOR231W, strain MKK1, active compounds read low 0.974 | S. cerevisiae deletion strains, locus YOR265W, strain rbl2, active compounds read low 1 | S. cerevisiae deletion strains, locus YOR270C, strain vph1, active compounds read low 0.988 | S. cerevisiae deletion strains, locus YOR290C, strain snf2, active compounds read low 0.961 | S. cerevisiae deletion strains, locus YOR316C, strain cot1, active compounds read low 0.986 | S. cerevisiae deletion strains, locus YPL051W, strain arl3, active compounds read low 1.01 | S. cerevisiae deletion strains, locus YPL055C, strain LGE1, active compounds read low 0.999 | S. cerevisiae deletion strains, locus YPL078C, strain atp4, active compounds read low 1.02 | S. cerevisiae deletion strains, locus YPL106C, strain sse1, active compounds read low 0.996 | S. cerevisiae deletion strains, locus YPL240C, strain hsp82, active compounds read low 0.992 | S. cerevisiae deletion strains, locus YPL241C, strain CIN2, active compounds read low 0.999 | S. cerevisiae deletion strains, locus YPL256C, strain CLN2, active compounds read low 0.974 | S. cerevisiae deletion strains, locus YPR119W, strain clb2, active compounds read low 0.979 | S. cerevisiae deletion strains, locus YPR141C, strain kar3, active compounds read low 0.981 | S. cerevisiae deletion strains, locus YPR163C, strain tif3, active compounds read low 0.994 | S. cerevisiae deletion strains, locus YPR167C, strain met16, active compounds read low 0.978 | S. cerevisiae deletion strains, strain wtn01, active compounds read low 0.951 | S. cerevisiae strains, strain wild type, active compounds read low 0.993
